The list is not random: actives were taken first. Their share in the collection is about 7.3%.
FMDV inh: antivirals against foot and mouth disease virus | FMDV antiviral cell-based qHTS | AID 1159524 | 410,000 tested, 1.2% active | Potency, µM (doses to about 57.9 µM), for inactives: top-dose activity change, negative = inhibition, most hits filed as inhibitors; calls by dose curve; tested in HEK293T cells; note: read-out not given here; potency is the fitted concentration of half-maximal effect; nearly all actives have a fitted effect of over 45% in size
HCV inh: blocks hepatitis C virus | Huh7.5.1 HCVcc-Cre infection, luciferase reporter, 44 h | Potency, µM (highest dose often 41.8 µM), for inactives: at the highest dose activity change, negative = inhibition, most hits filed as inhibitors | 340,000 tested, 3.4% active | AID 651820; active = well fitted inhibition curve with a large enough effect; inconclusive = small, poorly fitted or top-dose-only effect, or another doubt; inactive = no such curve, though single readings can be large or run the other way; note: potency is the fitted concentration of half-maximal effect
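Cells seeded at 1,000/well and cultured 4 h, then compounds added followed by HCVcc-Cre virus (~0.5 moi). After 44 h further culture, luciferase substrate was added, plates held 15 min at room temperature, and luminescence read for 15 sec.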
VACV mCherry inh: inhibitors of vaccinia virus infection (mCherry reporter signal); Vaccinia virus mCherry reporter infection, fluorescence; Potency, µM (doses to about 36.5 µM), without a hit: at the highest dose activity change, negative = inhibition, hits mostly inhibitors; 310,000 tested, 0.63% active; AID 720579; calls by dose curve; tested in A549 cells; note: potency is the fitted concentration of half-maximal effect; nearly all actives have a fitted effect of over 35% in size
HCMV antiviral: inhibitors of human cytomegalovirus | HFF cells, HCMV-luciferase reporter, 72 h; hits give low values | activity change, negative = inhibition, % at 57.5 µM | 410,000 tested, 4.5% active; in the data active = activity change below about -60%; inconclusive = no clear call, values can overlap the other calls; inactive = above about -39%
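HFF cells seeded 16 h at 37C, treated with compounds, infected with luciferase-reporter HCMV at MOI 1 PFU/cell; luciferase read at 72 h post infection, normalized to buffer-only and Salinomycin controls.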
VACV Venus inh: inhibitors of vaccinia virus (Venus reporter); Vaccinia virus Venus reporter expression, fluorescence; Potency, µM (top dose mostly 36.5 µM), for the others: at the top dose activity change, negative = inhibition, most hits filed as inhibitors; AID 720580; 330,000 tested, 0.46% active; calls by dose curve; tested in A549 cells; note: potency is the fitted concentration of half-maximal effect; nearly all actives have a fitted effect of over 30% in size
The depositor's hits bear a star; i = inactive; ? = inconclusive; nt = no result shown; [ ] = dose if it differs, or a comment. % is set by controls: 0 for no effect and ±100 for the full control effect.

SMILES	FMDV inh	HCV inh	VACV mCherry inh	HCMV antiviral	VACV Venus inh
COc1ccccc1CNC(=O)c1cc(S(=O)(=O)N2CCCCCC2)cn1C	-18%	nt	-9%	0	-8%
CN1/C(=C\C(=O)COc2ccc3c(c2)OCO3)C(C)(C)c2ccccc21	25µM*	?	-23%	?	-4%
Cc1cc(=O)c2c(O)c3c(O)cc(O)c4c5c(O)cc(O)c6c(O)c7c(=O)cc(C)c8c1c2c(c34)c(c65)c78	-4%	nt	7%	nt	-1%
COc1ccc(-c2nc(CSCC(=O)NCCC(C)C)c(C)o2)cc1OC	-15%	nt	-2%	1	-14%
NS(=O)(=O)c1ccc(CCNC(=O)Cn2c(=O)c3cccn3c3ccc(F)cc32)cc1	-6%	nt	-2%	39	-1%
CC[n+]1c(/C=C/C=C/N(C(C)=O)c2ccccc2)sc2cc(OC)ccc21	?	?	179%	-66*	i
COC(=O)c1c(C)c2c(C)cc3ccccn3c-2c1C(=O)OC	?	10µM*	nt	-13	-21%
O=C(Nc1ccccc1C(=O)OCc1cc(=O)n2c3c(sc2n1)CCCC3)c1ccc(Cl)cc1	-12%	nt	-4%	?	-16%
COc1ccc(CCn2c(O)c(C=Nc3ccc(F)cc3)c(=O)[nH]c2=O)cc1OC	32µM*	-6%	nt	-12	nt
O=C(CSc1ccc(S(=O)(=O)N2CCOCC2)cn1)Nc1ccc(F)c(F)c1	?	6.3µM*	nt	0	nt
COC(=O)c1cccc(Nc2nn3c(=O)c4cc5c(cc4nc3s2)OCO5)c1	-19%	nt	5%	7	8%
NC(=O)c1ccc(-n2nnnc2SCC(=O)c2ccc(O)c(O)c2)cc1	-15%	25%	i	-100*	-10%
CC1CN(CCNC(=O)C2CCCc3c2[nH]c2ccccc32)Cc2ccccc2O1 (stereo unspecified)	?	nt	-15%	nt	-11%
Cn1cnc(C(=O)NCc2ccc(CNC(=O)OC(C)(C)C)cc2)c1C(=O)NCc1ccc(CNC(=O)OC(C)(C)C)cc1	16µM*	?	?	?	?
CC1=CC(C)(C)Nc2ccc(OC(=O)C(Cc3ccccc3)N3C(=O)c4ccccc4C3=O)cc21 (stereo unspecified)	0%	19%	nt	?	-1%
O=C(NCC(c1cccs1)S(=O)(=O)c1cccs1)c1ccc(C(F)(F)F)cc1 (stereo unspecified)	-3%	nt	-11%	-5	-14%
CCNc1nc(NCC)nc(-n2cc(C(=O)c3cc(Cl)ccc3O)cn2)n1	nt	nt	?	nt	-25%
COc1ccccc1C(=O)Nc1ccc(C(=O)OCc2cc(=O)n3nc(C4CC4)sc3n2)cc1	-21%	nt	-16%	-19	-16%
CCCN1C(=O)c2ccccc2NC1c1ccc(OC)c(COc2ccc([N+](=O)[O-])cc2)c1 (stereo unspecified)	nt	nt	17%	nt	-11%
CN1c2ccccc2Sc2cc(N)ccc21	-8%	-3%	i	19	4%
CN[C@H]1C[C@H]2c3[nH]c4ccc(-c5ccc(OC)cc5)cc4c3CCN2C(=O)[C@H]1[C@H](C)O	?	nt	?	-103*	13µM*
Cc1ccc(C(=O)c2cc([N+](=O)[O-])ccc2N2CCOCC2)cc1	-16%	?	?	-15	-22%
COc1cc(NC(=O)COn2nnc3ccc(S(C)(=O)=O)cc32)cc(OC)c1	-13%	-17%	-15%	-68*	-18%
COc1ccccc1CNc1cc(-c2ccccc2C(F)(F)F)ncn1	-25%	nt	nt	nt	nt
O=C1Nc2ccccc2Oc2cc(Oc3ccc(Cl)cc3)ccc21	-6%	nt	-13%	6	-1%
SMILES	FMDV inh	HCV inh	VACV mCherry inh	HCMV antiviral	VACV Venus inh
COc1cccc(OCc2cc(C3Nc4ccccc4C(=O)N3c3ccccc3)ccc2OC)c1 (stereo unspecified)	nt	nt	-13%	nt	-5%
CCN(C(=O)COC(=O)CNC(=O)C12CC3CC(CC(C3)C1)C2)C1CCS(=O)(=O)C1 (stereo unspecified)	0%	-7%	i	-102*	-7%
CCOC(=O)c1ccc(N2C(=O)c3[nH]nc(-c4ccc(C)cc4)c3C2c2ccc(O)c(OCC)c2)cc1 (stereo unspecified)	?	nt	-17%	-101*	-20%
COc1ccccc1CNC(=O)C(=O)NCC(c1cccs1)S(=O)(=O)c1ccc(F)cc1 (stereo unspecified)	?	nt	-12%	5	-11%
Cc1ccc(C(C(=O)NCC2CCCO2)N(C(=O)c2snc(C(N)=O)c2N)c2ccc3c(c2)OCCO3)cc1 (stereo unspecified)	-2%	?	-4%	-5	-10%
C[C@@H](C[C@@H](O)[C@H](O)C(C)(C)O)[C@@H]1CC[C@]2(C)C3=CC[C@H]4C(C)(C)C(=O)CC[C@]4(C)[C@H]3CC[C@@]12C	?	-12%	?	1	11µM*
COCCNC(=O)Nc1cc(C(=O)NCc2ccc(C(C)C)cc2)ccc1N1CCCC1	-14%	nt	i	-1	-21%
N#CCCn1c(=O)c(CCc2ccccc2)nc2cnc(N3CCOCC3)nc21	-26%	nt	nt	nt	nt
CCN(CC)c1ccc(/C=C/c2ccncc2)cc1	nt	nt	6%	nt	i
NC(=O)c1nsc(C(=O)N(CCc2ccccc2)C(C(=O)NC2CCCC2)c2ccco2)c1N (stereo unspecified)	nt	-6%	-3%	-60*	-15%
O=C(Nc1ccccc1C(F)(F)F)N[C@H]1CC[C@@]23CCCN2C(=O)CCC[C@H]3C1Cc1ccccc1 (stereo partly specified)	nt	nt	nt	5	nt
CC(C)(C(=O)NCc1ccccc1)n1cc(NC(=O)c2ccc3c(c2)OCO3)cn1	nt	nt	nt	52	nt
CC(C)=CCc1c(O)cc2oc3c(CC=C(C)C)c(O)c(O)c(CC=C(C)C)c3c(=O)c2c1O	22µM*	?	?	-101*	?
CN(Cc1ccccc1)CC(O)COc1ccc(CNCCc2cccnc2)cc1 (stereo unspecified)	1%	?	nt	?	nt
Cc1ccc(C(=O)Nc2c(C)nc3ccccn3c2=O)cc1	26%	nt	-16%	36	-9%
Cc1c(C(=O)OCC(C)C)[nH]c2c1C(=O)CC(c1ccco1)C2 (stereo unspecified)	0%	?	?	-77*	?
CCOc1ccc(CN2CCN(c3ncnc4scc(-c5ccccc5)c34)CC2)cc1	?	?	i	38	-11%
CCn1c(=O)n(CC)c2cc(N3CCCC3)c(NC(=O)c3cccc(C)c3)cc21	?	13µM*	?	0	-16%
Cc1nc2ccc(C(=O)N3CCN(c4ccccn4)CC3)cc2s1	-7%	8%	7%	-93*	3%
CCOc1ccc(C(=O)OC(C)CN2CCN(C)CC2)cc1 (stereo unspecified)	11%	1.8µM*	-2%	75	-6%
O=C(CCC1N=C2c3ccccc3N=C(SCC(=O)Nc3ccc(F)cc3)N2C1=O)NCc1cccs1 (stereo unspecified)	?	nt	-28%	-80*	42%
COc1ccc(CCNC(=O)c2cc3c(s2)-c2c(C)cccc2OC3)c(OC)c1	-13%	nt	-16%	-28	-18%
